Rows were chosen to be rich in hits. Some 2% of all compounds tested hit in one or more screens of this group.
ADAM10 inh = human ADAM10 inhibitors, primary screen, biochemical, QFRET, HTS | recombinant ADAM10, EDANS/DABCYL FRET peptide cleavage, 3 h | inhibition, % at 7 µM | AID 720582, 2013 | Disintegrin and metalloproteinase domain-containing protein 10 (Homo sapiens), O14672 | actives 0.62% (n = 370,000);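 active means inhibition above a per-campaign cutoff equal to the mean of compounds falling between control-based bounds plus 3 SD, cut at about 20% in these data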
NPR2 activator = human GC-B receptor activators, primary screen, HEK293 GC-B cells, cGMP TR-FRET, EC30 CNP; Atrial natriuretic peptide receptor 2 (Homo sapiens), P20594; 0% at EC30 CNP, 100% saturating CNP; activation, % at 10 µM; actives 0.11% (n = 370,000); AID 1920062, 2024;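 active means activation at 10 µM reaching about 35% in either raw or pattern-adjusted values, limit read from the data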
FAS-TE inh = FAS thioesterase domain inhibitors, primary screen, biochemical, fluorescence intensity, uHTS; Fatty acid synthase (Homo sapiens), P49327; recombinant FAS-TE, OMFH fluorogenic substrate, fluorescence endpoint; inhibition, % at 15 µM; actives 0.67% (n = 360,000); AID 602261, 2012;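 active means compounds whose normalised, plate-corrected inhibition of enzyme fluorescence in the single-dose primary screen is 50% or more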
ADAM17 inh = ADAM17 inhibitors, primary screen, biochemical, QFRET; inhibition, % at 6.95 µM; actives 0.83% (n = 370,000); Disintegrin and metalloproteinase domain-containing protein 17 (Homo sapiens), P78536; recombinant ADAM17, EDANS/DABCYL FRET peptide cleavage; AID 720648, 2013;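 active means inhibition above the mean of compounds lying between control limits plus 3 SD, set per campaign, cut at about 8.5% in these data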
GC-A act = GC-A stimulated cGMP production enhancers – HEK293 GC-A cells, cGMP TR-FRET, EC30 ANP, primary screen; actives 0.14% (n = 370,000); Atrial natriuretic peptide receptor 1 (Homo sapiens), P16066; activation, % at 10 µM; 0% at EC30 ANP, 100% saturating ANP; in the data active means activation above about 40%
ADAM10 confirm = human ADAM10 inhibitors, confirmation, biochemical, QFRET, triplicate. inhibition, % at 6.95 µM. actives 1% (n = 2,100). ADAM10 QFRET peptide cleavage, EDANS fluorescence. shares compounds with ADAM10 inh;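 active means inhibition above about 20% chosen separately for each screening run, limit read from the data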
ADAM17 ctr = ADAM17 inhibitors, counter-screen for ADAM10 exosite inhibitor project, biochemical, QFRET, high throughput; shares compounds with ADAM10 inh; ADAM17 QFRET peptide cleavage, EDANS fluorescence; inhibition, % at 6.95 µM; actives 0.5% (n = 2,100); AID 743214, 2013;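 active means mean triplicate inhibition above the solvent-only control wells' mean plus 3 SD, cut at about 12% in these data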
Numbers stand for hits; – = inactive; · = no result given; ! = not confirmed by another sample.

SMILES	ADAM10 inh	NPR2 activator	FAS-TE inh	ADAM17 inh	GC-A act	ADAM10 confirm	ADAM17 ctr
CCn1c(=S)sc2c(=O)n(-c3ccccc3)c(SCC(=O)NCc3ccco3)nc21	–	–	–	–	–	·	·
CCOC(=O)[C@]12CCCC=C1N(Cc1ccc(Cl)cc1Cl)C(=O)[C@H](CC(=O)NCCc1ccccc1OC)C2	23	–	–	–	–	–	–
CCN(CC)CCCNC(=O)CC1Oc2ccccc2NC1=O (centres undefined)	–	–	·	–	–	·	·
CC(C)(C)C1CCc2onc(C(=O)NCc3ccc(F)cc3)c2C1 (centres undefined)	21.1	–	–	–	–	–	–
CCOc1ccc(-c2nc(N)ncc2Oc2ccccc2Br)c(O)c1	20.9	–	–	–	–	–	–
CC(CC(=O)O)CC(=O)Nc1cc([N+](=O)[O-])ccc1O (centres undefined)	20	–	–	–	–	–	–
O=C(CSc1nc2ccccc2c(=O)n1-c1ccc(F)cc1)Nc1ccc(C(=O)O)cc1	–	–	–	–	–	·	·
CCOC(=O)CN1C(=O)S/C(=C/c2ccc(OC)c([N+](=O)[O-])c2)C1=O	–	–	–	–	–	·	·
COc1ccc(N(C)C(=O)c2oc(=O)c3ccccc3c2-c2ccc(C)cc2)c(OC)c1	22	–	–	–	–	–	–
CC(C)NC(=O)c1onc(CSc2cccc3ccccc23)c1C(=O)O	85.5	–	–	–	–	–	–
S=C(Nc1cccc(Br)c1)OC1CCC12CCC(c1ccccc1)CC2 (centres undefined)	–	–	·	–	–	·	·
N#C/C(C(N)=O)=c1/ccc2c(c1)N1C3=C(CCCC3)CC3CCCCC31N=2 (centres undefined)	–	–	·	–	–	·	·
N#Cc1c(NC(=O)CSc2n[nH]c(N)n2)oc(-c2ccccc2)c1-c1ccccc1	20.0	–	–	–	–	–	–
COc1ccc(-n2c(=S)[nH]c3cc(C(=O)NCc4ccc(F)cc4)ccc3c2=O)c(OC)c1	23.2	–	–	–	–	–	–
Nc1nc2c(ncn2[C@@H]2O[C@H](C(=O)N[C@H](Cc3ccccc3)C(=O)NCc3ccccc3)[C@@H](O)[C@H]2O)c(=O)[nH]1	–	–	·	–	–	·	·
O=C(c1ccc(S(=O)(=O)N2CCCC2)cc1)N1CCC(CN2C(=O)c3cccc4cccc(c34)C2=O)CC1	–	–	–	–	–	·	·
O=C(NNC(=O)c1sc2ccccc2c1Cl)Nc1ccc(Cl)cc1	20	–	–	–	–	–	–
COc1ccc(N(C)S(=O)(=O)c2cccc(C(=O)Nc3cc(OC)ccc3OC)c2)cc1	20.5	–	–	–	–	–	–
CC(=O)Nc1ccc(S(=O)(=O)Oc2ccccc2N2CCCCC2)cc1	23	–	–	–	–	–	–
Cn1c(SCc2ccccc2)nc(C(F)(F)F)cc1=O	–	–	–	–	–	·	·
CC(=O)N1CCN(C(=O)CSc2nc3cccnc3n2C)CC1	–	–	·	–	–	·	·
Cc1ccc(C)c(NC(=O)C(OC(=O)c2ccc(CO)cc2)c2ccccc2)c1 (centres undefined)	–	–	–	–	–	·	·
COCCCNC(=O)Cn1cc2c(n1)CCC(C)C2 (centres undefined)	87	–	–	–	–	–	–
Cc1ccc(S(=O)(=O)Nc2ccccc2NS(=O)(=O)c2ccc(C)cc2)cc1	22.5	–	–	–	–	–	–
COc1ccc(-c2cc(C(F)(F)F)nc(N)n2)cc1	–	–	–	–	–	·	·
SMILES	ADAM10 inh	NPR2 activator	FAS-TE inh	ADAM17 inh	GC-A act	ADAM10 confirm	ADAM17 ctr
CCOC(=O)[C@]12CCCC3=C1N(CCC3)C(=O)[C@@H](CC(=O)NCCc1ccccc1OC)C2	–	–	·	–	–	·	·
CC(O)(c1ccc(F)c(F)c1)c1nc(-c2cc(F)cc(F)c2)cs1 (centres undefined)	20	–	–	–	–	–	–
O=C(Oc1cccc2c(O)cccc12)c1ccccc1	23	–	–	–	–	–	–
Cc1ccccc1-n1c(Cn2c(=O)sc3ccccc32)nnc1SC(C)C	78	–	–	–	–	–	–
CSCCC(NC(=O)c1ccccc1)C(=O)OCC(=O)Nc1ccc(C)c(Cl)c1 (centres undefined)	32	–	–	–	–	–	–
O=C(c1ccc(Cl)cc1Cl)c1ncc(C(F)(F)F)cc1Cl	–	–	–	–	–	·	·
COc1ccc(-n2c(=S)[nH]c3cc(C(=O)Nc4ccc(F)cc4)ccc3c2=O)c(OC)c1	–	–	–	–	–	·	·
Cc1ccccc1Nc1nc(N)nc(COC(=O)c2ccccc2)n1	–	–	–	–	–	·	·
COc1ccc2c(c1)[C@H]1[C@H](CO2)[C@H](c2ccccc2)[C@]2(C)C(=O)Nc3cc(C)ccc3C(=O)N12	–	–	–	–	–	·	·
S=c1[nH]nc(-c2cc(-c3ccsc3)n[nH]2)n1-c1cccc2ccccc12	23	–	–	–	–	–	–
COc1ccc(OC)c(CN2C(=O)c3ccnn3CC2(C)c2nnnn2C2CCCC2)c1 (centres undefined)	–	–	·	–	–	·	·
CN(C)c1ccc(-c2nc3cnccn3c2Nc2ccc3c(c2)OCCO3)cc1	–	–	–	–	–	·	·
CCCCOCC1CN(CCCC)S(=O)(=O)c2c(cccc2Sc2ccc(SC)cc2)O1 (centres undefined)	–	–	·	–	–	·	·
COc1ccc(Cl)cc1NC(=O)CN(C)C(=O)CN1C(=O)NC(C)(c2ccc3ccccc3c2)C1=O (centres undefined)	27	–	–	–	–	–	–
CN(c1ccc(OCC(=O)OCC(=O)Nc2ccc(F)cc2)cc1)S(=O)(=O)c1ccc(Cl)cc1	20.3	–	–	–	–	–	–
CCOC(=O)Nc1nc(-c2ccccc2)c(C(=O)c2ccc(Cl)cc2)s1	21.1	–	–	–	–	–	–
Cc1cccc(CCNC(=O)c2ccc3c(c2)ncn3C2CCCCC2)c1	–	–	·	–	–	·	·
COc1ccccc1NS(=O)(=O)c1cccc(C(=O)OCc2nc3ccccc3s2)c1	21.1	–	–	–	–	–	–
CCCCN1CC[C@@H](C)Oc2cc(Br)ccc2S1(=O)=O	–	–	·	–	–	·	·
COc1ccc(CNC(=O)O[C@@H]2C[C@H]3C(=O)N(c4ccccc4)C(=O)[C@H]3[C@@]3(CN(S(=O)(=O)c4ccc(C)cc4)C[C@H]3C)[C@@H]2O)cc1OC	20	–	–	–	–	–	–
NNC(=O)CNc1cccc(Br)c1	–	–	–	–	–	·	·
CO[C@@H]1[C@H](O)CC[C@]2(O)CN(c3ccc(F)cc3)[C@](C)([C@H](O)CC=C(C)C)[C@@H]12	–	–	·	–	–	·	·

Assay outcomes deposited in PubChem BioAssay by several laboratories.
